# Bioassay records as filed in PubChem BioAssay.
# HT1080-NT tox – kills 2HG-producing HT-1080-NT fibrosarcoma cells. HT-1080-NT fibrosarcoma viability, CellTiter-Glo ATP luminescence, 48 h. Potency, µM (top dose mostly 46.1 µM), for inactives: at the top dose activity, negative = less viability, most hits filed as cytotoxic. hit rate 1.6% among 360,000;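 note: NT is the 2HG producing partner of a matched IDH1 knockdown line; potency is the fitted concentration of half-maximal effect; 0% = DMSO-treated cells and -100% = media-only wells without cells; nearly all actives have a fitted effect of over 55% in size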
#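 Viability of the 2HG-overproducing fibrosarcoma line after 48 hours of compound exposure at 37 degrees C was determined by luminescence with CellTiter-Glo, and concentration-effect curves were then fitted and categorized.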
# TDP1 cell CPT – growth inhibition of DT40 Tdp1-/-;hTDP1 cells with camptothecin (screen for TDP1 inhibitors); chicken DT40 Tdp1-/-;hTDP1 cells + 20 nM CPT, ATP luminescence, 48 h; Potency, µM (series often up to 46.2 µM), for the others: at the top dose activity change, negative = growth inhibition, hits mostly inhibitors; hit rate 12% among 420,000; AID 686979; note: potency is the fitted concentration of half-maximal effect; nearly all actives have a fitted effect of over 55% in size
#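 Chicken DT40 Tdp1-/- cells stably complemented with human TDP1 were seeded at 400 cells/well in medium containing 20 nM camptothecin, exposed to pin-transferred compounds, and grown at 37 °C for at least 48 hr. Viability was read as ATP luminescence.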
# DT40 TDP1 no CPT – qHTS for Inhibitors of human tyrosyl-DNA phosphodiesterase 1 (TDP1): qHTS in cells in absence of CPT. DT40 Tdp1-/- hTDP1 cells, no CPT, ATP luminescence, 48 h. Potency, µM (doses to about 46.2 µM), without a hit: top-dose activity change, negative = growth inhibition, hits mostly inhibitors. hit rate 15% among 420,000. AID 686978, 2013; note: potency is the fitted concentration of half-maximal effect; nearly all actives have a fitted effect of over 55% in size
#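 Seeded 400 DT40-hTDP1 cells/well (vehicle DMSO, no 20 nM CPT); pinned compounds; ≥48 hr at 37 °C; CellTiter-Glo luminescence as viability measure.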
# IL1B secr inh – inhibitors of inflammasome signaling (IL-1 beta secretion). THP-1 LPS/ATP IL-1B secretion, AlphaLISA, 16 h; active compounds read low. hit rate 4.7% among 360,000. activity change, % at 57.5 µM; in the data active = activity change below about -50%; inconclusive = mostly about -30% to -49%
#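 THP-1 cells pretreated 1 hr with compounds (up to 57.5 uM final), then stimulated with LPS (250 ng/mL final) plus ATP (1.25 mM final); secreted IL-1B measured by AlphaLISA after 16 hr, decreased signal indicating inhibition.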
# HT1080 IDH1KD tx – toxicity to HT-1080 IDH1 knockdown cells (counter line); HT-1080 IDH1 knockdown viability, ATP luminescence, 48 h; Potency, µM (titrated, usually from 46.1 µM), without a hit: at the top dose activity, negative = toxicity, usual class: cytotoxic; hit rate 2% among 360,000; AID 686971;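 note: potency is the fitted concentration of half-maximal effect; 0% = DMSO wells and -100% = cell-free medium wells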
#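 Knockdown cells (IDH1KD HT-1080) received compounds 2 h after plating at 750 cells/well and were kept 48 h at 37 °C in 5% FBS RPMI. A CellTiter-Glo luminescence read gave % activity for curve fitting.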
# * marks the source's active call; other numbers are inactive results; ? = inconclusive; / = no result shown; [ ] = dose if it differs, or a comment. An excerpt weighted towards active compounds, which were near 19% of everything screened. Unless noted, calls come from the whole dose curve; as a rule, active = well fitted curve in the direction sought with a large enough effect; inconclusive = small, poorly fitted or top-dose-only effect, or another doubt; inactive = no such curve, though single readings can be large; an effect the other way counts as inactive or inconclusive. Unless noted, % is set by controls: 0 for no effect and ±100 for the full control effect.
SMILES,HT1080-NT tox,TDP1 cell CPT,DT40 TDP1 no CPT,IL1B secr inh,HT1080 IDH1KD tx
O=C(O)CCC(=O)N1CCN(c2nc(-c3ccccc3)c3ccccc3n2)CC1,-1.8%,-16.5%,-17.4%,-5.8,7.3%
Cc1ccc(NS(=O)(=O)c2ccc3c(c2)c(=O)n(C)c(=O)n3C)cc1F,16.4µM*,14.6µM*,16.4µM*,?,?
O=C1c2oc3ccccc3c(=O)c2C(c2ccc(Br)cc2)N1c1ccccn1 (stereo not given),/,5.5%,-1.9%,/,/
COc1ccc(NS(=O)(=O)c2ccc(C)c(C(=O)NC3CCN(Cc4ccccc4)CC3)c2)cc1,-2.7%,16.4µM*,?,11.9,-16.8%
CN(c1cc(Cl)c2c(c1)OCO2)c1cc2c(c3c1ccn3C)C1CCC2C1 (stereo not given),5.4%,?,20.6µM*,51.8,9.7%
COc1cccc(-c2cnc3c(NC(C)=O)cc(-c4ccc(C(=O)N5CCOCC5)cc4)cn23)c1,?,20.6µM*,18.4µM*,?,20.6µM*
COc1cc(-c2cc(C)c3c(OC)ccc(OC)c3n2)cc2c1OCCN(C(=O)C(C)c1n[nH]c(=O)c3ccccc13)C2 (stereo not given),/,-10.2%,-5.4%,/,/
Cc1cc(CNC(=O)c2cccc3c2C(=O)c2ccc(-c4ccc(F)cc4OCc4ccccc4)cc2S3(=O)=O)c(C(F)(F)F)o1,-9.8%,?,11.6µM*,16.8,-14.2%
Cc1cccc(N2CCN(c3nc4ccccc4n4cnnc34)CC2)c1C,1.3%,25.9µM*,?,6.3,-1.5%
COc1ccc2[nH]cc(CCNc3ccnc(-c4cccnc4)n3)c2c1,/,20.6µM*,?,/,/
CCOC(=O)C1CCCN(C(=O)Cn2ncc3c([nH]c4ccccc43)c2=O)C1 (stereo not given),9.2%,?,?,-83.7*,5.8%
CC(=O)Nc1ccc2nc(NC(=O)CS(=O)(=O)c3ccc(C)cc3)sc2c1,/,-25.4%,?,/,/
Cc1ccc(SCC(=O)N(C)CC(=O)Nc2cccc(F)c2)c(C)c1,1.0%,-22.2%,?,-52.9*,-1.2%
O=C(N/N=C\c1cc(Cl)ccc1O)c1ccc(S(=O)(=O)N2CCCCC2)cc1,7.31µM*,0.651µM*,0.731µM*,61.8,2.31µM*
COc1ccc2[nH]cc(CCNc3ccnc(-c4cccc(NS(C)(=O)=O)c4)n3)c2c1,/,?,10.3µM*,/,/
NC(COCc1ccccc1)c1csc(Nc2ncccn2)n1 (stereo not given),-27.8%,-5.7%,?,-24.4,-18.8%
Cn1cc(C(=O)C(=O)N2CCCCC2)c2ccccc21,2.1%,2.5%,2.0%,22.4,2.1%
O=C(NC1CCCC1)c1cccnc1N1CCCCCC1,-2.6%,?,-15.9%,12.6,0.0%
COc1ccc(Cn2nnnc2CN2CCC(c3nc4ccccc4s3)CC2)cc1,-13.6%[9.24 µM],?,?,?,?
COc1cc(NC(=O)c2c3c(nc4ccccc24)CCC3)cc(OC)c1,?,-28.9%,-7.8%,12.9,-29.3%
Cc1cc(C)nc(N(C#N)CN2C(=O)c3ccccc3S2(=O)=O)n1,-0.7%,?,14.6µM*,-14.2,1.4%
Cc1cc(C)n(C(=O)/C=C/c2cccs2)n1,5.0%,-2.5%,?,-24.9,12.7%
CC(C)(C)c1cc(CCC(=O)NNC(=S)NC(=O)c2ccccc2)cc(C(C)(C)C)c1O,14.6µM*,4.11µM*,3.66µM*,169.1,?
CN(C)c1ccc(C(=O)Nc2cccc(-c3nc4cccnc4s3)c2)cc1,/,5.8µM*,10.3µM*,/,/
Fc1ccc(Nc2nc(NCc3ccco3)c3ccccc3n2)cc1,?,9.2µM*,6.51µM*,-102.0*,-17.7%
SMILES,HT1080-NT tox,TDP1 cell CPT,DT40 TDP1 no CPT,IL1B secr inh,HT1080 IDH1KD tx
CS(=O)(=O)N(CC(=O)NC1CCCC1)C1CCCCC1,1.6%,4.5%,-2.8%,0.0,17.6%
CN1CCN(S(=O)(=O)c2cccc(C(=O)NCc3ccc(Cl)cc3)c2)CC1,3.1%,-10.8%,17.2%,8.5,1.6%
Cc1cccc(CCN2C(Nc3ccccc3)=NC[C@@H]2CC(C)C)c1,?,18.4µM*,20.6µM*,-54.5*,-28.3%
Cc1ccc2nc(-c3ccc(NC(=S)NCC(C)(C)CN(C)C)cc3)sc2c1,0.1%,6.51µM*,6.51µM*,0.0,9.1%
COc1cc(C(=O)N2CCC(O)(c3ccccc3)CC2)cc(OC)c1OC,4.9%,-5.1%,-2.0%,-19.8,0.7%
O=C(Nc1ccncc1)Nc1cccc(Cl)c1,-4.0%,?,-22.6%,-12.4,-0.4%
Cc1ccc(NC(=O)CN2CCc3ccccc3C2)cc1S(=O)(=O)N(C)C,11.0%,?,23.1µM*,18.1,2.1%
CNC(=S)N/N=C(\C)c1ccc2c(c1)OCCO2,29.6%,-2.5%,-4.4%,13.0,19.8%
Cc1ccc(N=C2C(=O)Nc3ccccc32)cc1,-0.8%,-4.8%,4.3%,17.4,0.7%
c1ccc(CN2CCc3[nH]c4ccccc4c3C2)cc1,-0.3%,-21.3%,?,-3.1,-1.5%
N=C1S/C(=C\c2cccc3ccccc23)C(=O)N1c1ccc(F)cc1,?,5.17µM*,3.66µM*,-24.6,-28.1%
CCOC(=O)C1CCN(c2cc(C)nc3cc(-c4cccc(F)c4)nn23)CC1,8.1%,?,?,8.7,15.0%
CCC(=O)N(CCc1ccccc1)Cc1cc2cccc(C)c2[nH]c1=O,4.0%,-16.9%,?,-10.4,6.5%
COc1ccc(NC(=O)CSc2nc(-c3cccs3)cc(C(F)(F)F)n2)c(OC)c1,/,16.4µM*,20.6µM*,/,/
C=CCc1cccc(CNc2nc3ccccc3n2CCC)c1O,?,?,23.1µM*,?,?
COc1cccc(-c2nn(C)c3sc(C(=O)NCCCN(C)Cc4ccccc4)cc23)c1,18.4µM*,?,16.4µM*,-78.8*,18.4µM*
CCOc1ccc2c(ccc(/C=C/c3cc(C)c4cccnc4c3O)[n+]2C)c1,?,2.59µM*,5.17µM*,?,23.1µM*
CC1(C)CC(CCNS(=O)(=O)c2ccccc2)(c2ccccc2)CCO1 (stereo not given),-0.8%,?,?,-11.9,-2.3%
CC(C)n1cc(/C=C2/NC(=O)N(c3cccc(Cl)c3)C2=O)c2ccccc21,-14.1%,25.9µM*,?,-0.2,?
CNc1nc(OC)nc(N(C#N)CN2C(=O)c3ccccc3S2(=O)=O)n1,-14.7%,14.6µM*,16.4µM*,-82.2*,?
